Data from PubChem BioAssay.
Activity calls are given as the source filed them.

Key:
[1] = system: Plasmodium falciparum Sir2 (PF13_0152, Sir2A); experiment: Plasmodium falciparum Sir2A binding compounds – biochemical, small-molecule microarray, 635 nm fluorescence, primary screen (AID 1098); conditions: fluorescence 635 nm, higher = more signal;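 also: score merges spot fluorescence intensity with its signal-to-noise ratio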
[2] = probe aDKK1 binding to arrayed compounds – biochemical, biotinylated probe, 635/667 nm fluorescence, primary screen (AID 1099); conditions: small-molecule microarray, higher = more signal;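 also: score merges 667nm spot fluorescence with signal to noise across triplicate slides; reference of the scale not given here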
[3] = probe aCHRDL2 binding to arrayed compounds – biochemical, biotinylated probe, 635/667 nm fluorescence, primary screen (AID 1100); conditions: small-molecule microarray, higher = more signal
[4] = change in splice reporter luminescence, either direction, cell-based, HEK293, spliceosome inhibition project, primary screen (AID 1101); conditions: HEK293 splicing luciferase reporter, 24 h, higher = more signal, called active from +8 up or from −8 down;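 also: HEK293 cells carrying a splicing-competent luciferase reporter gene; test concentration not given here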
[5] = target: Fibroblast growth factor 10 (Homo sapiens) (UniProt O15520); experiment: compounds binding fibroblast growth factor 10 – biochemical, small-molecule microarray, 635 nm fluorescence, primary screen (AID 1102); conditions: FGF10 binding, fluorescence 635 nm, higher = more signal
[6] = system: glycogen synthase kinase-3 (GSK3A per assay name; protocol says GSK3B); experiment: compounds binding glycogen synthase kinase-3 – biochemical, small-molecule microarray, 635 nm fluorescence, GSK3A, primary screen (AID 1103); conditions: fluorescence 635 nm, higher = more signal; also: the record names both GSK3A and GSK3B
[7] = target: Epidermal growth factor receptor (Homo sapiens) (UniProt P00533); experiment: compounds binding epidermal growth factor receptor – biochemical, small-molecule microarray, 635 nm fluorescence, primary screen (AID 1104); conditions: EGFR binding, higher = more signal;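 also: score merges 667 nm emission intensity with spot signal to noise over triplicate slides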
[8] = target: Follistatin-related protein 3 (Homo sapiens) (UniProt O95633); experiment: compounds binding follistatin-related protein 3 – biochemical, small-molecule microarray, 635 nm fluorescence, primary screen (AID 1105); conditions: FSTL3 binding, higher = more signal;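 also: score merges emission near 667 nm and signal to noise per printed spot across three slides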
[9] = target: Dickkopf-related protein 1 (Homo sapiens) (UniProt O94907); experiment: small molecules binding DKK1 protein – biochemical, small-molecule microarray, 635 nm fluorescence scan, primary screen (AID 1106); conditions: higher = more signal;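 also: score merges emission near 667 nm with signal to noise over three replicate slides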
[10] = system: Inhibin beta A chain (activin A); experiment: small molecules binding activin A – biochemical, small-molecule microarray, 635 nm fluorescence scan, primary screen (AID 1107); conditions: INHBA, higher = more signal;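 also: mouse activin A protein probed at 4.33 µg/mL on printed slides; score merges bound-protein fluorescence near 667 nm with spot signal-to-noise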

Fibroblast growth factor 10 (Homo sapiens), sequence (O15520 whole entry, looked up): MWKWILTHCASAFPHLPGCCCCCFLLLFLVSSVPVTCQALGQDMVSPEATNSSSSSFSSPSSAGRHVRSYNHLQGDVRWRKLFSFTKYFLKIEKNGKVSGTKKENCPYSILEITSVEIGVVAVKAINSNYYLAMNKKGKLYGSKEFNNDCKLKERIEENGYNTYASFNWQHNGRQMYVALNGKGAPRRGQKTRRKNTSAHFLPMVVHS
Dickkopf-related protein 1 (Homo sapiens), sequence (O94907 whole entry, looked up): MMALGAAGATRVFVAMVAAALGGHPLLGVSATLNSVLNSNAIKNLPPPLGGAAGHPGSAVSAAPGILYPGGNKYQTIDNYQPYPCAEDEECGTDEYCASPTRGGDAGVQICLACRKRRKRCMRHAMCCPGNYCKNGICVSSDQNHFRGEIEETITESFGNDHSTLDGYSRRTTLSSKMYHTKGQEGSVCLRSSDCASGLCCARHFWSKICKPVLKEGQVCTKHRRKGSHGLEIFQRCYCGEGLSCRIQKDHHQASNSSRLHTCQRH
Follistatin-related protein 3 (Homo sapiens), sequence (O95633 whole entry, looked up): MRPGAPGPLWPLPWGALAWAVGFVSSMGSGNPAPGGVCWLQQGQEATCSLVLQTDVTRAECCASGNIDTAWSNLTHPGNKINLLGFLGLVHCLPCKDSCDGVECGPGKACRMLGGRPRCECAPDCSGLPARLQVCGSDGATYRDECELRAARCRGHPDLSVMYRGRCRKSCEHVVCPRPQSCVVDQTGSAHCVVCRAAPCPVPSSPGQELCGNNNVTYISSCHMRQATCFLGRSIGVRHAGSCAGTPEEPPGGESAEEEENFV
Epidermal growth factor receptor (Homo sapiens), sequence (P00533 whole entry, looked up): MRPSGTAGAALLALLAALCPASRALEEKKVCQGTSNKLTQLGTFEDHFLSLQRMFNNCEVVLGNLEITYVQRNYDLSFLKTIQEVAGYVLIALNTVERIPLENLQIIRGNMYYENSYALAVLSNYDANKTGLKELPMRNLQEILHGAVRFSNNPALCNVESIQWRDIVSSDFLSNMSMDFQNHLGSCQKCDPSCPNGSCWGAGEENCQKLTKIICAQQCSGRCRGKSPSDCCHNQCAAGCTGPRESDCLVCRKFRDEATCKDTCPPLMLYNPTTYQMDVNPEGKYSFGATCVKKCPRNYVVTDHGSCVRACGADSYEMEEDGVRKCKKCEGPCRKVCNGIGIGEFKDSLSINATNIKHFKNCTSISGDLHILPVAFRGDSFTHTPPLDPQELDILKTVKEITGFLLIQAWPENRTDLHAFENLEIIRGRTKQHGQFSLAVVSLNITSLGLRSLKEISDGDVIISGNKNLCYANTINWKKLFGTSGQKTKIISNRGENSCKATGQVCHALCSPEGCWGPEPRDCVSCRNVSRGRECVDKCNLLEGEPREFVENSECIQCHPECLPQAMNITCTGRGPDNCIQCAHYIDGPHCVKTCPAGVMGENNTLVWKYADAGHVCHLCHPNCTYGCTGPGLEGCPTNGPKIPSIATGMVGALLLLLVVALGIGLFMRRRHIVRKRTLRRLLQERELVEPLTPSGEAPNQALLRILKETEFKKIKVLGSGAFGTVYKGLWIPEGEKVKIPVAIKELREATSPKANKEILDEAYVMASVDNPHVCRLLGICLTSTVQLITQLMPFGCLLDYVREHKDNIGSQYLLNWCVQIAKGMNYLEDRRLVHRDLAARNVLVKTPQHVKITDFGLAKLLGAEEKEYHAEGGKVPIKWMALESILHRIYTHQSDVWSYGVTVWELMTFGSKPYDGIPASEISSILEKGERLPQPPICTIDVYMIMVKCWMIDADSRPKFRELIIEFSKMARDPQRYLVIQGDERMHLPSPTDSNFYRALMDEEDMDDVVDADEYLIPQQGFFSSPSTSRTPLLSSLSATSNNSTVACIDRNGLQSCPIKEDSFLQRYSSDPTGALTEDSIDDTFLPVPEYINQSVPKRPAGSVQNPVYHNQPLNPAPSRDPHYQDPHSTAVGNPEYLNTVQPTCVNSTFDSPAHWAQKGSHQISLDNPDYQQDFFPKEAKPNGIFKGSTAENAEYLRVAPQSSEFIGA

| SMILES | composite z-score [1] | composite z-score [2] | composite z-score [3] | z-score [4] | composite z-score [5] | composite z-score [6] | composite z-score [7] | composite z-score [8] | composite z-score [9] | composite z-score [10] |
| --- | --- | --- | --- | --- | --- | --- | --- | --- | --- | --- |
| CC(C)[C@@H](OCc1ccccc1)[C@H](C)C=NOC[C@@H](C)[C@H](OCc1ccccc1)C(C)C | 0.556 | -0.319 | -0.552 | 0.741 (inactive) | 0.5 | -0.076 | 0.363 | 0.303 | 0.429 | -0.0094 |
| O=C1[C@H]2[C@H]3[C@H](O)[C@H](O)CC(=NOC[C@@H](O)COCc4ccco4)[C@H]3CC[C@H]2C(=O)N1c1cccc(Oc2ccccc2)c1 | 0.846 | -0.317 | 0.166 | -0.716 (inactive) | -0.86 | -0.686 | -0.249 | -0.65 | -0.547 | 0.624 |
| CC(C)C[C@@H]1NC(=O)[C@H]2C[C@@H](C(=O)O)[C@@H](c3ccc(O)cc3)N2C1=O | 1.08 | 0.717 | 0.171 | -0.0559 (inactive) | 0.0112 | 0.141 | -0.284 | 0.0204 | 0.63 | 1.05 |
| COC(=O)C1=C(C)N(Cc2ccccc2)[C@]23O[C@](C(=O)OC)(C(=O)N2[C@@H]1c1ccccc1)[C@H]1CCOC(=O)[C@H]13 | 0.539 | 0.057 | -0.733 | -0.236 (inactive) | 1.1 | 0.466 | 0.482 | 0.63 | 0.971 | 0.521 |
| Cc1ccc(C2CC=C(C(=O)O)CN2S(=O)(=O)c2ccc(C)cc2)cc1 (stereo not given) | 1.3 | 0.135 | 0.665 | -0.16 (inactive) | 0.31 | 0.834 | 0.201 | 0.338 | 0.0374 | 0.584 |
| CO[C@@H]1COC(=O)CC=C[C@@H](C)[C@@H]2C=C[C@H](O)[C@@H](COC(=O)[C@H](C)NC(=O)CC=C[C@H]1C)O2 | 1.46 | -0.308 | -1.09 | -1.09 (inactive) | 0.441 | 0.674 | 1.04 | 1.03 | 1.28 | 0.578 |
